Screening data (PubChem)
SENP7 block – inhibitors of human SENP7 protease. recombinant SENP7, Z-RLRGG-aminoluciferin luminescence, 40 min. inhibition, % at 5 µM. hit rate 1.5% among 330,000. Q9BQF6;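 active means inhibition above about 50% at the single test dose, limit read from the data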
HSP90 inh – inhibitors of HSP90 luciferase refolding in rabbit reticulocyte lysate; luciferase refolding luminescence, 3 h; inhibition, % at 5.6 µM; hit rate 0.91% among 290,000; AID 1789;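 active means inhibition above the screen-wide mean plus 3 SD, computed separately per campaign, cut at about 16% in these data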;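 further: inhibitors lower the luminescence because luciferase stays unfolded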
LGR2 antag – blocks bursicon-induced cAMP signaling via Drosophila LGR2; inhibition, % at 9.99 µM; HEK293 LGR2, CRE-luciferase, bursicon-stimulated, 4 h; hit rate 0.35% among 380,000; AID 720647;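 active means drop in luminescence signal, shown as inhibition above about 50% in the replicate tests, limit read from the data, passing the limit was not always enough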;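 further: agonist challenge used bursicon conditioned medium at about half maximal strength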
SENP8 block-1 – SENP8 protease inhibition; Q96LD8; purified SENP8, Z-RLRGG-aminoluciferin cleavage, luminescence; inhibition, % at 10 µM; hit rate 1.2% among 330,000; in the data active means inhibition above about 50%
SENP8 block-2 – inhibitors of human SENP8 protease | Q96LD8 | recombinant SENP8, Nedd8 substrate fluorescence | inhibition, % at 20 µM | hit rate 0.64% among 360,000 | AID 602440; in the data active means inhibition mostly above about 40%, no sharp cut-off; inactive means mostly below about 27%
SENP6 inh – blocks the human protease SENP6; Recombinant SENP6 catalytic domain, aminoluciferin luminescence; inhibition, % at 10 µM; hit rate 1.8% among 330,000; AID 2599;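 active means inhibition above about 50% at the single tested dose, limit read from the data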
HSP90 confirm – HSP90 inhibition, confirmation assay; shares compounds with HSP90 inh; inhibition, % at 5.9 µM; hit rate 64% among 2,300; rabbit reticulocyte lysate, luciferase refolding luminescence, 3 h; in the data active means inhibition above about 18%
luciferase ctr – counter-screen for HSP90 inhibitors: inhibitors of firefly luciferase; shares compounds with HSP90 inh; purified native firefly luciferase, luminescence; inhibition, % at 5.9 µM; hit rate 48% among 2,300;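 active means inhibition above the mean inhibition of all tested sample wells plus 3 SD, cut at about 10% in these data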
Target sequence (P08659 whole entry, looked up): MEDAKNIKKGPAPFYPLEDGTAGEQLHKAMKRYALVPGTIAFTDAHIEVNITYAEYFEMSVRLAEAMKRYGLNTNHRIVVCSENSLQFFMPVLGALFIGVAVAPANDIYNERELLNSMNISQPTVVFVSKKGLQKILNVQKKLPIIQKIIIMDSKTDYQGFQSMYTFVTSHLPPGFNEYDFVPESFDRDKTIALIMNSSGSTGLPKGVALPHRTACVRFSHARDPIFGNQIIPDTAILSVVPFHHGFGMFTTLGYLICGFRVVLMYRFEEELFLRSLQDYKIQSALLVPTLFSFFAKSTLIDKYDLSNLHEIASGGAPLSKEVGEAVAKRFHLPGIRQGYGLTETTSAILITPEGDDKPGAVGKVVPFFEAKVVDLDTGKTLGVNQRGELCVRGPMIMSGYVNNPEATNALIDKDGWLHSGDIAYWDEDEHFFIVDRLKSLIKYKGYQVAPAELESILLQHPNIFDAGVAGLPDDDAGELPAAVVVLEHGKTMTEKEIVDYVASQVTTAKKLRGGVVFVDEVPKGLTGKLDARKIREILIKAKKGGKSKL
SENP8 conf – confirmation of human SENP8 protease inhibitors; shares compounds with SENP7 block; Recombinant SENP8, Z-RLRGG-aminoluciferin luminescence, 60 min; hit rate 40% among 6,200; inhibition, % at 12.5 µM;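 active means mean inhibition across replicates above about 50%, limit read from the data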
SENP6 conf – confirmation of human SENP6 protease inhibitors; shares compounds with SENP7 block; recombinant SENP6, Z-RLRGG-aminoluciferin luminescence; inhibition, % at 12.5 µM; hit rate 58% among 6,200; AID 488915
SENP7 conf – confirmation of human SENP7 protease inhibitors; shares compounds with SENP7 block; recombinant SENP7, Z-RLRGG-aminoluciferin luminescence, 40 min; inhibition, % at 12.5 µM; hit rate 69% among 6,200; AID 488917
Casp3 SENP sel – inhibits human caspase-3 in SENP selectivity test | hit rate 60% among 6,200 | shares compounds with SENP7 block | purified caspase-3, Z-DEVD-aminoluciferin luminescence, 60 min | inhibition, % at 12.5 µM;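 active means mean inhibition above about 50%, limit read from the data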
Luc interf – counter-screen for SENP inhibitors: luminescence interference; shares compounds with SENP7 block; Pre-incubated SENP8/Z-RLRGG-aminoluciferin, luciferase luminescence interference; inhibition, % at 12.5 µM; hit rate 39% among 6,200; AID 488919;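 active means mean inhibition above about 50% when retested at one dose, limit read from the data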
Of the large screens only hits and unclear results are named; the others gave an inactive call (follow-up assays come after a bar, where shown). Shown are actives, neighbours in structure and some others; about 2.3% of the full set was active somewhere.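 How the source made its calls, unless noted: active means mean inhibition above about 50% in the one-dose retest (limit read from the data); inactive means the rest.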

COc1ccc2c3c(n(C)c2c1)[C@@H](CO)N(C(=O)C1CC1)CC31CCN(C)CC1	none (no result: SENP7 block, HSP90 inh, SENP8 block-1, SENP8 block-2, SENP6 inh)
CC(C)(C)c1ccc(/C=N/Nc2ccc(C(=O)O)cc2)cc1	SENP7 block 99, HSP90 inh 58, LGR2 antag 58, SENP8 block-1 96, SENP6 inh 100 | HSP90 confirm 86 | luciferase ctr 83 | SENP8 conf 100 | SENP6 conf 101 | SENP7 conf 104 | Casp3 SENP sel 94 | Luc interf 99
Cc1nc(NC(=O)c2ccccc2)sc1-c1csc(N)n1	SENP7 block 68.0, HSP90 inh 61.0 (no result: LGR2 antag) | HSP90 confirm inactive | luciferase ctr inactive | SENP8 conf 57.0 | SENP6 conf 53.1 | SENP7 conf 77.1 | Casp3 SENP sel 65.2 | Luc interf 61.4
CCC(=O)N(C)C[C@@H]1Oc2cc(-c3ccccc3)ccc2S(=O)(=O)N([C@H](C)CO)C[C@H]1C	none (no result: SENP7 block, HSP90 inh, SENP8 block-1, SENP8 block-2, SENP6 inh)
Oc1cccc(C=Nc2cccc3ccccc23)c1O	HSP90 inh 23, SENP6 inh 54 | HSP90 confirm inactive | luciferase ctr inactive | SENP8 conf inactive | SENP6 conf inactive | SENP7 conf inactive | Casp3 SENP sel inactive | Luc interf inactive
Nc1ccc2nc(-c3ccccc3)sc2c1	SENP7 block 98, HSP90 inh 37, SENP8 block-1 96, SENP6 inh 98 (no result: LGR2 antag) | HSP90 confirm 72 | luciferase ctr 68 | SENP8 conf 98 | SENP6 conf 100 | SENP7 conf 103 | Casp3 SENP sel 98 | Luc interf 97
Cn1ccc(C(=O)Nc2ccc3c(c2)OCCO3)n1	none
Cc1ccc(-c2nc3ccc([N+](=O)[O-])cc3[nH]2)cc1	SENP7 block 73, HSP90 inh 25, LGR2 antag 54, SENP8 block-1 66, SENP6 inh 76 | HSP90 confirm 42 | luciferase ctr 43 | SENP8 conf inactive | SENP6 conf 77 | SENP7 conf 96 | Casp3 SENP sel 64 | Luc interf inactive
O=C(Nc1cccnc1)c1ccc(COc2ccccc2Br)o1	none (no result: LGR2 antag)
COc1ccc(OCC(O)COc2ccc(C(=O)O)cc2)cc1 (stereo not drawn)	none (no result: LGR2 antag)
Cc1csc(NC(=O)c2cc3c(s2)CCCC3)n1	SENP7 block 93, HSP90 inh 35, SENP8 block-1 89, SENP6 inh 95 (no result: LGR2 antag) | HSP90 confirm 50 | luciferase ctr 50 | SENP8 conf 95 | SENP6 conf 96 | SENP7 conf 101 | Casp3 SENP sel 88 | Luc interf 86
Nc1ccc(-c2nc3cc(N)ccc3s2)cc1	SENP7 block 90, HSP90 inh 25, SENP8 block-1 84, SENP6 inh 75 | HSP90 confirm 47 | luciferase ctr 39 | SENP8 conf 93 | SENP6 conf 93 | SENP7 conf 100 | Casp3 SENP sel 90 | Luc interf 90
Cc1cnc(NC(=O)c2cc3c(s2)CCCC3)s1	SENP7 block 85, HSP90 inh 43, SENP8 block-1 81, SENP6 inh 88 (no result: LGR2 antag) | HSP90 confirm 66 | luciferase ctr 64 | SENP8 conf 88 | SENP6 conf 88 | SENP7 conf 97 | Casp3 SENP sel 79 | Luc interf 56
Oc1ccc(N=Nc2ccc3c(c2)OCCO3)c2ncccc12	none
N#C/C(=C\c1ccc(-c2ccc(C(=O)O)cc2)o1)C(=O)Nc1ccc(F)cc1	none (no result: SENP7 block, SENP8 block-1, SENP6 inh)
CNC[C@H]1Oc2ccc(NC(=O)Cc3cn(C)c4ccccc34)cc2C(=O)N([C@@H](C)CO)C[C@H]1C	none (no result: SENP7 block, HSP90 inh, SENP8 block-1, SENP8 block-2, SENP6 inh)
O=c1[nH]c(S)nc2sc3c(c12)CCCC3	none (no result: LGR2 antag)
COc1cccc(-c2cn3nc4c(nc3n2)CCCC4)c1	none (no result: LGR2 antag)
O=C(O)c1ccc(/C=N/Nc2ccc(F)cc2F)cc1	SENP7 block 99, HSP90 inh 46, SENP8 block-1 96, SENP6 inh 101 | HSP90 confirm 78 | luciferase ctr 58 | SENP8 conf 99 | SENP6 conf 100 | SENP7 conf 103 | Casp3 SENP sel 98 | Luc interf 99
O=C(O)c1ccc(N/N=C/c2ccc(C(F)(F)F)cc2)cc1	SENP7 block 98, HSP90 inh 77, LGR2 antag 93, SENP8 block-1 96, SENP6 inh 101 | HSP90 confirm 86 | luciferase ctr 81 | SENP8 conf 99 | SENP6 conf 99 | SENP7 conf 102 | Casp3 SENP sel 94 | Luc interf 98
C/C=C/c1ccc2c(c1)O[C@@H](CN(C)C)[C@@H](C)CN([C@H](C)CO)S2(=O)=O	none (no result: SENP7 block, HSP90 inh, SENP8 block-1, SENP8 block-2, SENP6 inh)
CCn1cnc2cc(NCc3nc4ccccc4n3C)ccc21	SENP8 block-1 68, SENP6 inh 72 | SENP8 conf 78 | SENP6 conf 77 | SENP7 conf 93 | Casp3 SENP sel 92 | Luc interf 78
O=C(C[C@@H]1C[C@H]2c3cc(NC(=O)c4cccnc4)ccc3O[C@H]2[C@@H](CO)O1)NCc1ccncc1	none (no result: SENP7 block, HSP90 inh, SENP8 block-1, SENP8 block-2, SENP6 inh)
COCC(=O)Nc1ccc2c(c1)C(=O)N(C)C[C@H](OC)[C@H](C)CN(C(=O)c1ccccc1)[C@@H](C)CO2	none (no result: SENP7 block, HSP90 inh, SENP8 block-1, SENP8 block-2, SENP6 inh)
CCCCn1c(NC(=O)c2ccccc2Cl)c(C#N)c2nc3ccccc3nc21	SENP7 block 70, HSP90 inh 59, SENP8 block-1 94, SENP6 inh 96 (no result: LGR2 antag) | HSP90 confirm 46 | luciferase ctr inactive | SENP8 conf 76 | SENP6 conf 90 | SENP7 conf 78 | Casp3 SENP sel inactive | Luc interf inactive
